Rows were chosen to be rich in hits. Some 6.8% of all compounds tested hit in one or more screens of this group.
C diff HTS: C. difficile growth inhibition. Clostridium difficile clinical isolate growth, OD600, 24 h; hits give low values. growth activity, negative = inhibition, % at 16 µg/mL (by protocol). 0.25% of 86,000 active. AID 1259249;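 active = mean growth activity at or below -80% and every replicate also at or below -80%; inconclusive = mean at or below -80% but some replicate above -80%; inactive = mean growth activity above -80%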;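 also: 0% = DMSO wells and -100% = levofloxacin 16 µg/mL wells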
Pf Dd2 inh: blocks growth of Plasmodium falciparum Dd2 parasites; P. falciparum Dd2 growth, SYBR Green, 72 h; hits give low values; activity change, % at 10 µM; 2.3% of 94,000 active; AID 1159554; in the data active = activity change below about -80%; inconclusive = no clear call, values can overlap the other calls
Tcruzi prolif: T. cruzi proliferation inhibition. T. cruzi beta-gal in NIH3T3, GalScreen luminescence, 90 h. inhibition, % at 8.34 µM. 5.9% of 77,000 active. AID 624255;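 active = mean inhibition above about 93%, with at least 55% of replicates each passing it, limit read from the data, passing the limit was not always enough; inconclusive = only one of those two conditions holds; inactive = neither condition holds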
The depositor's hits bear a star; ? = inconclusive; / = no result shown; ! = not confirmed by another sample.

SMILES	C diff HTS	Pf Dd2 inh	Tcruzi prolif
C[C@H](CO)N1C[C@H](C)[C@@H](CN(C)C(=O)C2CCCCC2)OCCCC[C@H](C)Oc2ccc(NS(=O)(=O)c3ccc(Cl)cc3)cc2C1=O	-3	25	67
COc1ccc(S(=O)(=O)N(C)C[C@@H]2OCCCC[C@H](C)Oc3ccc(NC(=O)Cc4ccccc4)cc3C(=O)N([C@H](C)CO)C[C@H]2C)cc1	8	-84*	98
C[C@@H]1CN([C@H](C)CO)C(=O)c2ccccc2-c2ccccc2CO[C@@H]1CN(C)Cc1ccc(-c2ccccc2)cc1	15	-83*	/
C[C@@H]1CN([C@H](C)CO)C(=O)c2cc(NS(=O)(=O)c3cccs3)ccc2O[C@H]1CN(C)Cc1ccc(Cl)c(Cl)c1	-5	-7	8
COCC(=O)N(C)C[C@H]1Oc2cc(-c3ccc(F)cc3)ccc2S(=O)(=O)N([C@H](C)CO)C[C@H]1C	-5	39	18
CC(=O)N1[C@@H](CO)[C@@H](c2ccccc2)C12CN(C(=O)Nc1ccccc1F)C2	7	17	/
Cc1ccc(S(=O)(=O)Nc2ccc3c(c2)C(=O)N([C@H](C)CO)C[C@@H](C)[C@@H](CN(C)CC2CCCCC2)OCCCC[C@H](C)O3)cc1	10	-48	93
C[C@H]1CN([C@@H](C)CO)C(=O)c2cc(/C=C/c3ccccc3)cnc2O[C@H]1CN(C)C(=O)NC1CCCCC1	6	-25	/
C[C@H](CO)N1C[C@H](C)[C@H](CN(C)CC2CCCCC2)OCCCC[C@H](C)Oc2ccc(NC(=O)c3ccccc3)cc2C1=O	13	-61	78
C[C@H]1CN([C@@H](C)CO)C(=O)c2cc(C#Cc3ccccc3F)cnc2O[C@H]1CN(C)C(=O)c1ccc2c(c1)OCO2	-4	-59	62
C[C@H](CO)N1C[C@H](C)[C@@H](CN(C)S(=O)(=O)c2ccccc2)Oc2c(NC(=O)Nc3cccc4ccccc34)cccc2C1=O	-8	-36	36
CCCN1C[C@@H](C)[C@H](OC)CN(C)C(=O)c2ccc(NC(=O)c3ccccn3)cc2OC[C@H]1C	-3	24	10
C[C@H](CO)N1C[C@H](C)[C@@H](CN(C)C(=O)Nc2ccc(C(F)(F)F)cc2)Oc2ccc(NC(=O)CCC(F)(F)F)cc2CC1=O	-1	-15	22
COc1ccc(NC(=O)Nc2ccc3c(c2)CC(=O)N([C@@H](C)CO)C[C@@H](C)[C@@H](CN(C)S(=O)(=O)c2ccc(F)cc2)O3)cc1	-4	24	0
CC(C)NC(=O)Nc1ccc2c(c1)C(=O)N([C@H](C)CO)C[C@H](C)[C@H](CN(C)C(=O)CCCN(C)C)OCCCC[C@H](C)O2	2	32	23
C[C@@H]1CCCCO[C@@H](CN(C)S(=O)(=O)c2ccc(Cl)cc2)[C@@H](C)CN([C@H](C)CO)C(=O)c2cc(NC(=O)Cc3ccccc3)ccc2O1	5	-83*	45
COc1cccc(S(=O)(=O)N(C)C[C@H]2OCc3ccccc3-c3c(n(C)c4ccccc34)C(=O)N([C@@H](C)CO)C[C@@H]2C)c1	2	-83*	35
C[C@H](CO)N1C[C@H](C)[C@@H](CN(C)S(=O)(=O)c2ccc(Cl)cc2)OCc2ccccc2-c2c(n(C)c3ccccc23)C1=O	/	-85*	81
C[C@@H]1CCCCO[C@@H](CN(C)C(=O)c2ccccc2)[C@H](C)CN([C@H](C)CO)C(=O)c2cc(NC(=O)Nc3cccc4ccccc34)ccc2O1	1	-19	102*
C[C@H]1CN([C@@H](C)CO)C(=O)c2cccc(NC(=O)CCCCCC(=O)Nc3ccccc3N)c2O[C@H]1CN(C)Cc1ccc(Cl)c(Cl)c1	3	-88*	/
CO[C@H]1CN(C)C(=O)c2ccc(NC(=O)C3CC3)cc2OC[C@@H](C)N(Cc2cccc(F)c2)C[C@@H]1C	-2	-54	31
O=C(C1CCC1)N1C[C@@H]2N[C@H](C1)C2c1ccc(-c2cccc(F)c2)cc1 (stereo not given in full)	35	-65	/
C[C@@H]1CN([C@@H](C)CO)S(=O)(=O)c2ccc(C#Cc3ccccc3F)cc2O[C@@H]1CN(C)C(=O)Cc1ccncc1	-1	-58	/
COc1cccc(NC(=O)N2[C@H](CNC(C)C)[C@H](c3ccccc3)[C@@H]2CO)c1	/	6	21
COc1ccc(CNC(=O)C[C@H]2C=C[C@@H](NS(=O)(=O)c3cccc(OC)c3)[C@@H](CO)O2)cc1	-9	-91*	/
SMILES	C diff HTS	Pf Dd2 inh	Tcruzi prolif
COc1ccccc1-c1ccc2n(c1=O)C[C@@H]1[C@@H](CO)[C@H](C(=O)N(C)C)N(C(=O)c3cccnc3)[C@H]21	-2	/	56
O=C(C[C@@H]1C[C@@H]2c3cc(NS(=O)(=O)c4ccc(F)cc4)ccc3O[C@@H]2[C@H](CO)O1)NCc1ccc(-c2ccccc2)cc1	-8	-16	85
CC(=O)N1[C@H](C(=O)NCC2CC2)[C@@H](CO)[C@@H]2Cn3c(ccc(-c4cccc(F)c4)c3=O)[C@@H]21	-6	3	1
COc1ccc(NC(=O)N(C)C[C@@H]2OCCCC[C@H](C)Oc3ccc(NC(=O)Nc4ccc(C(F)(F)F)cc4)cc3C(=O)N([C@H](C)CO)C[C@@H]2C)cc1	2	81	74
C[C@@H]1CN([C@@H](C)CO)C(=O)c2cc(NC(=O)c3ccncc3)ccc2O[C@@H](C)CCCCO[C@@H]1CN(C)C(=O)CCC(F)(F)F	0	12	41
C[C@@H]1CN([C@@H](C)CO)C(=O)c2cc(NC(=O)C3CCCCC3)ccc2O[C@@H](C)CCCCO[C@@H]1CN(C)C(=O)Nc1ccc2c(c1)OCO2	0	-83*	44
CCCN(C)C[C@H]1Oc2ncc(C#Cc3ccccc3OC)cc2C(=O)N([C@H](C)CO)C[C@H]1C	3	-87*	/
Cc1cccc(-c2ccc([C@@H]3[C@H](CO)N4CCCCN(CCC(F)(F)F)C[C@@H]34)cc2)c1	21	-81*	84
CCCC#Cc1ccc([C@H]2[C@H]3CN(C(=O)Nc4ccccc4F)CC(=O)N3[C@H]2CO)cc1	0	4	/
O=C(c1cccnc1)N1CC2(C1)[C@H](c1ccccc1)[C@@H](CO)N2Cc1ccccc1	-3	-19	/
CNC(=O)C[C@@H]1CC[C@H]2[C@H](COc3ccc(NC(=O)Nc4ccc(F)cc4)cc3C(=O)N2C)O1	-5	2	-23
C[C@@H]1CN([C@@H](C)CO)S(=O)(=O)c2ccc(/C=C/c3ccccc3)cc2O[C@H]1CN(C)C(=O)CN1CCOCC1	-1	-10	64
CCC(=O)N1CC2(C1)CN(Cc1cccc(Cl)c1)[C@H](CO)c1[nH]c3cc(OC)ccc3c12	-2	-89*	/
Cc1cccc(-c2ccc([C@@H]3[C@@H](CO)N4C(=O)CN(C(=O)Cc5ccccn5)C[C@H]34)cc2)c1	-6	-22	/
C[C@@H]1CCCCO[C@@H](CN(C)C(=O)Nc2ccc(C(F)(F)F)cc2)[C@@H](C)CN([C@H](C)CO)C(=O)c2cc(NS(=O)(=O)c3ccccc3)ccc2O1	6	-18	53
C/C=C/c1ccc([C@H]2[C@@H](CO)N(c3nc(C)c(C)s3)[C@@H]2CNCC(C)C)cc1	33	-96*	/
